Assay outcomes (PubChem BioAssay)
M1 ag: human M1 muscarinic receptor agonists, primary screen, Fluo-8 calcium fluorescence, CHO-K1 cells, HTS; CHO-K1 hM1, agonist mode; 0% DMSO, 100% acetylcholine EC100; Muscarinic acetylcholine receptor M1 (Homo sapiens), P11229; AID 588814, 2011; hit rate 0.33% among 360,000; activation, % at 3 µM;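 active = activation above the run's mean compound activation plus 3 SD, cut at about 16% in these data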;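 note: peak over basal fluorescence ratio within a 140 s kinetic read after compound addition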
Target sequence (P11229 whole entry, looked up): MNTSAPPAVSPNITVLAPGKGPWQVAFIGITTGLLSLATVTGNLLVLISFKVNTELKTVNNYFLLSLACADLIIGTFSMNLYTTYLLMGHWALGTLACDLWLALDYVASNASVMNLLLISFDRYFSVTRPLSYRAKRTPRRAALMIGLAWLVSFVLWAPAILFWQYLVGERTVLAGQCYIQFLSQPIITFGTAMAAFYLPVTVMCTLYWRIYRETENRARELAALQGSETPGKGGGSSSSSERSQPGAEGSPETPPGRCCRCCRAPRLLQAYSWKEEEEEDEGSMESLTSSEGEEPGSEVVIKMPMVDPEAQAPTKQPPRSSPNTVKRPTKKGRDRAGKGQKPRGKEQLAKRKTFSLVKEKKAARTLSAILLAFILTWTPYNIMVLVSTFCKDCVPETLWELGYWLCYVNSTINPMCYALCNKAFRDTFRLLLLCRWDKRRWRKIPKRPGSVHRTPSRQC
M1 PAM parental: nonselective calcium activators in parental CHO-K1 cells, primary screen, counter-screen for M1 PAM project, cell-based, Fluo-8 calcium fluorescence, full deck, 1536-well | ATP EC20; 0% at ATP EC20, 100% at ATP max | activation, % at 3 µM | hit rate 0.02% among 360,000 | AID 602247, 2012;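 active = activation above the run cutoff, the mean activation of all test compounds plus 3 SD, cut at about 40% in these data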;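 note: peak over basal fluorescence ratio in a 140 s read after ATP addition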
M1 PAM: human M1 muscarinic receptor positive allosteric modulators, primary screen, CHO-K1 cells, Fluo-8 calcium fluorescence, 1536-well. AID 588819, 2011. activation, % at 3 µM. Muscarinic acetylcholine receptor M1 (Homo sapiens), P11229. CHO-K1 hM1, ACh EC20; 0% = ACh EC20, 100% = maximal ACh. hit rate 0.088% among 360,000; in the data active = activation above about 19%, passing the limit was not always enough
CHRM1 antagonist: human M1 muscarinic receptor antagonists, primary screen, CHO-K1 cells, Fluo-8 calcium fluorescence, 1536-well. Muscarinic acetylcholine receptor M1 (Homo sapiens), P11229. CHO-K1 hM1, ACh EC80 antagonist. inhibition, % at 3 µM. hit rate 1.3% among 360,000. AID 588852, 2011;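 active = percent inhibition above its own plate's cutoff, namely the mean of that plate's compound wells plus 3 SD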;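 note: peak over basal fluorescence ratio during 140 s after agonist addition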
CHO-K1 Ca antag: M1 antagonist counterscreen hit in parental CHO-K1 cells; AID 602250; inhibition, % at 3 µM; hit rate 0.6% among 360,000; ATP-induced calcium, Fluo-8 fluorescence;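 active = inhibition above a per-plate cutoff, the plate's mean sample inhibition plus 3 SD, cut at about 24% in these data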
CHO-K1 Ca ag: counter-screen for M1 agonists: effect in parental CHO-K1 cells | hit rate 0.48% among 360,000 | activation, % at 3 µM | Fluo-8 calcium fluorescence; scaled to maximal ATP response, vehicle zero; in the data active = activation above about 15%;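 note: untransfected CHO-K1 host cells lacking M1 receptor as counterscreen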
Numbers stand for hits; – = inactive; · = no result given. This is a sample that favours compounds with a hit; in the whole collection about 2.4% have one here.

SMILES	M1 ag	M1 PAM parental	M1 PAM	CHRM1 antagonist	CHO-K1 Ca antag	CHO-K1 Ca ag
CCOC(=O)c1cc(-c2ccccc2)n(CC(=O)N2CCCC2)c1C	–	–	–	–	–	–
O=C(O)Cn1cc(C(=S)N2CCOCC2)c2ccccc21	–	–	27.0	–	–	–
Nc1ccc(C(=O)N/N=C/c2cn(Cc3ccccc3F)c3ccccc23)cc1	–	–	–	–	–	–
Cc1ccc(-c2cc(C(F)F)n3ncc(C(=O)Nc4c(C)nn(Cc5ccccc5Cl)c4C)c3n2)cc1	–	–	–	–	–	–
c1ccc(CN2CCN(Cc3nnc(-c4ccccc4)o3)CC2)cc1	–	–	–	34.8	–	–
CN(C)/C=C(\C=O)c1onc(-c2ccccc2Cl)c1C#N	–	–	–	–	–	–
Cc1nnc(N2CCCC(C(=O)NCc3ccc(OC(C)C)cc3)C2)c2nn(-c3ccccc3)c(C)c12 (stereo unspecified)	–	–	–	41.2	–	–
COCCNC(=S)N1CCC(Cc2ccccc2)CC1	–	–	–	–	–	–
O=C1CCC(=O)N1CN(C(=O)c1ccco1)c1ccc(Cl)c(Cl)c1	–	–	–	–	–	–
CC(C)COP(=O)(OCC(C)C)C(O)c1ccc(F)cc1 (stereo unspecified)	–	–	–	–	–	–
C=CCNC(=S)NNC(=O)c1cccn(Cc2cccc(Cl)c2)c1=O	–	–	–	21	–	–
COc1ccnc(CSC(N)=Nc2ccccc2OC)c1	–	–	–	–	–	–
COC(=O)c1c(C)[nH]c(C(=O)OC(C)C(=O)NC2CCCCC2C)c1C (stereo unspecified)	–	–	26	–	–	–
CC(C(=O)Nc1ccc2c(c1)OCCO2)c1ccc([N+](=O)[O-])cc1 (stereo unspecified)	41.8	–	–	–	–	17.3
COc1ccc(-c2ccc(C(=O)NCc3ccncc3)c3occc23)c(C)c1	–	–	–	42	42	–
COc1ccc(S(=O)(=O)N2CCC(N3CCN(Cc4ccccc4)CC3)CC2)cc1	–	–	–	83.6	–	–
N#Cc1cc(C(=O)c2cc(F)ccc2O)cn(-c2nccs2)c1=O	54	–	–	–	–	55
Cc1ccc(C)c(NC(=S)N2C3CCCC2CC(NC(=O)C2CC2)C3)c1 (stereo unspecified)	–	–	–	38	–	–
FC(F)(F)c1nc2nc(Cl)c(Cl)nc2[nH]1	–	–	–	–	–	–
Cc1c2cnn(CC(=O)NCCN3CCOCC3)c(=O)c2c(C)n1Cc1ccccc1	–	–	–	32.5	–	–
Cc1sc2ncn(CC(=O)N3CCC(C(N)=O)CC3)c(=O)c2c1S(=O)(=O)N1CCOCC1	–	–	–	–	–	–
O=C(COc1cccc2ccccc12)Nc1ccc(Cl)cc1C(=O)O	–	–	–	–	–	–
O=c1oc(Nc2cccc(F)c2)nc2ccccc12	–	–	–	–	–	–
CCN(CC)C(=S)SCC(=O)c1ccc(F)cc1	–	–	–	24	–	–
COc1ccc(OC)c(CN2C(=O)CCC2(C)c2nnnn2-c2c(C)cccc2C)c1 (stereo unspecified)	·	–	·	·	–	–
SMILES	M1 ag	M1 PAM parental	M1 PAM	CHRM1 antagonist	CHO-K1 Ca antag	CHO-K1 Ca ag
Cc1c(C(=O)NCc2cccc([N+](=O)[O-])c2)sc(=O)n1Cc1ccc(F)cc1	–	–	–	39	–	–
O=C(Cc1ccccc1)c1ccc(O)cc1	–	–	–	–	–	–
COc1ccc(OC)c(S(=O)(=O)n2nnc3ccccc32)c1	–	–	–	–	–	–
Cc1ccc2oc(=O)n(CCC(=O)Nc3ccc(N4CCOCC4)cc3)c2c1	–	–	–	–	–	–
CC(OC(=O)c1ccc2ncsc2c1)C(=O)Nc1cccc(Cl)c1 (stereo unspecified)	–	–	–	32	–	–
CC(=O)C1=CCC(c2ccc(C)cc2)N(S(=O)(=O)c2ccc(C)cc2)C1 (stereo unspecified)	–	–	–	–	–	–
Cc1cccc(N2C(=O)N(c3ccccc3C)C3CS(=O)(=O)CC32)c1 (stereo unspecified)	–	–	–	–	–	–
Cc1c(C(=O)NCC2COc3ccccc3O2)oc2ccc(S(=O)(=O)N3CCOCC3)cc12 (stereo unspecified)	–	–	–	35	–	–
CCCNC(=S)NC1CC2CCCC(C1)N2Cc1ccc(F)cc1 (stereo unspecified)	–	–	–	48	–	–
